Source: PubChem BioAssay AID1159580 (chemical genetic matrix, 2015)
Among all 5,500 compounds or so, about 2,000 (36%) were called active. About 18% were inconclusive and are not listed. Cut-off read from the data, not from the text of the source: active = normalized growth mostly below about 0.91 (no sharp cut-off); inconclusive = no clear call, values can overlap the other calls; inactive = mostly above about 0.92. Some of the results follow.

Experiment: chemical genetic growth profiling, strain panel (AID 1159580);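 note: tested at 20 µM; growth read once vehicle control cultures reached saturation at 30 °C; 1 = growth at the plate median or of vehicle wells; lower values mean less growth of the strain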
Conditions: S. cerevisiae deletion strains, growth OD

Measured: normalized growth

CCOC(=O)CCc1cc(N=Cc2cc(Br)ccc2O)c(O)c(N=Cc2cc(Br)ccc2O)c1
inactive: locus YAR019C, strain CDC15, hits give low values 0.963 | locus YBL105C, strain PKC1, hits give low values 0.959 | locus YBR135W, strain CKS1, hits give low values 0.968 | locus YBR136W, strain MEC1, hits give low values 0.966 | locus YBR160W, strain CDC28, hits give low values 0.959 | locus YDL017W, strain CDC7, hits give low values 0.962 | locus YDL028C, strain MPS1, hits give low values 0.968 | locus YDL101C, strain DUN1, hits give low values 0.967 | locus YDL108W, strain KIN28, hits give low values 0.959 | locus YDL132W, strain cdc53, hits give low values 0.961 | locus YDL214C, strain PRR2, hits give low values 0.834 | locus YDR052C, strain DBF4, hits give low values 0.953 | locus YDR054C, strain cdc34, hits give low values 0.951 | locus YDR226W, strain ADK1, hits give low values 0.979 | locus YDR477W, strain SNF1, hits give low values 0.805 | locus YER123W, strain YCK3, hits give low values 0.66 | locus YER133W, strain GLC7, hits give low values 0.788 | locus YFL009W, strain cdc4, hits give low values 0.962 | locus YFL029C, strain CAK1, hits give low values 0.955 | locus YFR003C, strain YPI1, hits give low values 0.961 | locus YFR019W, strain FAB1, hits give low values 0.877 | locus YFR028C, strain CDC14, hits give low values 0.974 | locus YGR040W, strain KSS1, hits give low values 0.824 | locus YGR052W, strain FMP48, hits give low values 0.768 | locus YHR079C, strain IRE1, hits give low values 0.622 | locus YHR082C, strain KSP1, hits give low values 0.843 | locus YHR205W, strain SCH9, hits give low values 0.87 | locus YIL147C, strain SLN1, hits give low values 0.962 | locus YJL095W, strain BCK1, hits give low values 0.643 | locus YJL128C, strain PBS2, hits give low values 0.942 | locus YJL157C, strain FAR1, hits give low values 0.773 | locus YJR016C, strain ILV3, hits give low values 0.968 | locus YJR066W, strain TOR1 (second series), hits give low values 0.764 | locus YJR066W, strain TOR1, hits give low values 0.727 | locus YKL048C, strain ELM1, hits give low values 0.873 | locus YKL067W, strain YNK1, hits give low values 0.823 | locus YKL101W, strain HSL1, hits give low values 0.833 | locus YKL193C, strain SDS22, hits give low values 0.965 | locus YKL203C, strain TOR2, hits give low values 0.786 | locus YLR133W, strain CKI1, hits give low values 0.804 | locus YLR403W, strain SFP1, hits give low values 0.75 | locus YML070W, strain DAK1, hits give low values 0.727 | locus YMR001C, strain CDC5, hits give low values 0.961 | locus YMR205C, strain PFK2 (second series), hits give low values 0.841 | locus YMR277W, strain FCP1, hits give low values 0.971 | locus YNL006W, strain LST8, hits give low values 0.976 | locus YNL020C, strain ARK1, hits give low values 0.79 | locus YNL161W, strain CBK1, hits give low values 0.959 | locus YNL183C, strain NPR1, hits give low values 0.754 | locus YNL207W, strain RIO2, hits give low values 0.957 | locus YNL222W, strain SSU72, hits give low values 0.975 | locus YNL307C, strain MCK1 (second series), hits give low values 0.76 | locus YOL078W, strain AVO1, hits give low values 0.965 | locus YOL136C, strain PFK27, hits give low values 0.679 | locus YOR061W, strain CKA2, hits give low values 0.809 | locus YOR119C, strain RIO1, hits give low values 0.84 | locus YOR231W, strain MKK1, hits give low values 0.657 | locus YOR329C, strain SCD5, hits give low values 0.961 | locus YPL031C, strain PHO85, hits give low values 0.8 | locus YPL153C, strain RAD53, hits give low values 0.784 | locus YPL204W, strain HRR25, hits give low values 0.754 | locus YPL209C, strain IPL1, hits give low values 0.964 | locus YPR025C, strain CCL1, hits give low values 0.954 | locus YPR106W, strain ISR1, hits give low values 0.98 | locus YPR111W, strain DBF20, hits give low values 0.958 | strain NNK1, hits give low values 0.964 | strain TSCII, hits give low values 0.96
active: locus YGR092W, strain DBF2, hits give low values 0.371 | locus YHR030C, strain SLT2, hits give low values 0.562 | locus YLR113W, strain HOG1, hits give low values 0.65 | locus YPL256C, strain CLN2, hits give low values 0.579
